Measured values as given in PubChem BioAssay AID686971 (National Center for Advancing Translational Sciences (NCATS), 2013).
The campaign covered roughly 360,000 compounds. About 7,500 (2.1%) were called active. About 8% were inconclusive and are not listed. The list comes from a sample in which actives are over-represented; it also holds similar structures and randomly drawn compounds. Values without a mark were called inactive. Calls come from the whole dose curve; as a rule, active = well fitted cell-killing curve with a large enough effect; inconclusive = small, poorly fitted or top-dose-only effect, or effect the other way, or another doubt; inactive = no such curve, though single readings can be large or run the other way.

assay: qHTS for induction of synthetic lethality in tumor cells producing 2HG: qHTS for the HT-1080-IDH1KD cell line; conditions: HT-1080 IDH1 knockdown viability, ATP luminescence, 48 h; series mostly up to 46.1 µM; activity, negative = toxicity: at the top concentration;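 for activity, negative = toxicity: 0% = DMSO wells and -100% = cell-free medium wells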
Method in brief: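 Assay cells: HT-1080 with IDH1 knockdown, 750 per well, RPMI/5% FBS. Exposure: 48 h at 37 °C following 2 h pre-incubation. Read: CellTiter-Glo luminescence; fitted concentration-response, curve class assigned.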
Potency is the fitted concentration of half-maximal effect.

| SMILES | activity, negative = toxicity [%] | Potency |
| --- | --- | --- |
| COc1ccccc1NC(=O)C1CCCN1S(=O)(=O)c1ccc(Cl)cc1 (stereo unspecified) | -1.61 | – |
| COc1ccc(C)cc1S(=O)(=O)N1CCN(S(=O)(=O)c2cc(C(=O)O)ccc2C)CC1 | 9.87 | – |
| COc1ccc(-c2c(C)cc3oc(=O)cc(-c4ccccc4)c3c2C)cc1OC | 5.89 | – |
| OC(c1ccc(F)cc1)c1ncc(-c2cccc(C(F)(F)F)c2)[nH]1 (stereo unspecified) | 0 | – |
| N=c1c2c(-c3ccccc3)c(-c3ccccc3)n(Cc3ccccc3)c2ncn1CCCO | – | 5.62 µM (active) |
| Cc1ccc(OCC(=O)Nn2cnc3ccccc32)cc1 | -17.9 | – |
| COc1ccc2nc(-c3ccccn3)ccc2c1 | -16 | – |
| CSc1ncccc1C(=O)NCC(c1ccco1)N1CCCCC1 (stereo unspecified) | – | inactive |
| CCCNC(=O)C1(C)CCCN(C(=O)c2cccc(OC(C)=O)c2C)C1 (stereo unspecified) | 23.2 | – |
| CCc1nc2ccc(C(=O)Nc3ccc(OC)c(OC)c3)cn2c1N(C)C(=O)c1cccc(OC)c1 | 2.78 | – |
| CS(=O)(=O)Nc1ccc(C2=NN(S(C)(=O)=O)C(c3cccs3)C2)cc1 (stereo unspecified) | 10.5 | – |
| O=C(C[C@H]1C[C@@H]2c3cc(NC(=O)C4CCC4)ccc3O[C@@H]2[C@H](CO)O1)NC1CCCCC1 | 10.6 | – |
| Fc1ccc(NC(=S)N2CCc3[nH]c4ccccc4c3C2)cc1 | 0.972 | – |
| CC1(C(=O)NCc2ccccc2)CN(S(C)(=O)=O)CC(=O)N1CC(F)(F)F (stereo unspecified) | 19.5 | – |
| Cc1ccc(Cc2c(-c3ccco3)nc3ccc(Cl)cn23)cc1 | – | 16.4 µM (active) |
| CC1CN(C(=O)CCC(=O)NCc2cccnc2)c2ccccc2O1 (stereo unspecified) | -2.22 | – |
| C[N+](C)(C)CCNC(=O)c1c[nH]c2ccccc12 | 7.44 | – |
| O=Cc1cn(CCOc2ccc(F)cc2)c2ccccc12 | -3.73 | – |
| O=C1NC[C@H](CCCCN2C[C@H](Cc3ccccc3)N(Cc3ccccc3)C(=O)C2=O)N(CCc2ccc(O)cc2)C1=O | 5.18 | – |
| CCN(CC)CCCSc1nc2ccccc2s1 | 11.7 | – |
| COc1ccc(C)c(Cn2c(-c3nonc3N)nc3ccccc32)c1 | – | 5.17 µM (active) |

| SMILES | activity, negative = toxicity [%] | Potency |
| --- | --- | --- |
| CC1(C)OC(=O)C2=C(C[C@@H](C3CCCC3)O[C@@H]2c2ccc(Cl)cc2)O1 | 8.76 | – |
| COC(=O)C1C(=O)NCC1c1ccc(C)cc1 (stereo unspecified) | 15.5 | – |
| Cc1ccccc1S(=O)(=O)NC(=O)C1(C)CCN1C(=O)C1(c2ccc(Cl)cc2)CC1 (stereo unspecified) | 28 | – |
| Cc1nc(N=C(N)N)nc2c(C)cccc12 | – | 32.6 µM (active) |
| COc1cc2c(cc1OC)CN(CC(=O)Nc1ccc(F)cc1)CC2 | -0.566 | – |
| Cc1cccc(-n2cc(CN3CCN(C(=O)c4ncn[nH]4)CC3)c(-c3cccc(F)c3)n2)c1 | 5.17 | – |
| CN(C)c1ccc(Nc2c3c4c(cccc4n(C)c2=O)C(=O)c2ccccc2-3)cc1 | – | 4.61 µM (active) |
| Cc1cc2oc(=O)cc(CN(C)Cc3ccccc3)c2cc1Cl | 2.28 | – |
| CSc1nc(N(C)NC(=O)c2cccc(C)c2)c2ccccc2n1 | – | 0.0461 µM (active) |
| CC1(C(=O)NS(=O)(=O)c2cccc(F)c2)CCN1C(=O)Cc1cc(F)ccc1F (stereo unspecified) | 3.61 | – |
| Nc1c(C(=O)NCc2ccccc2)nnn1Cc1cccc(Cl)c1 | – | 14.6 µM (active) |
| CCN(CC)CCn1c(/N=C/c2cc(Br)ccc2O)nc2ccccc21 | -22.5 | – |
| COc1ccc(CNc2nc(NCc3ccc(OC)cc3)c3ncn(C4CCCC4)c3n2)cc1 | – | 4.61 µM (active) |
| Cc1cccc(CN2CCN(C3CN(Cc4ccccc4)S(=O)(=O)C3)CC2)c1 (stereo unspecified) | -7.16 | – |
| COc1ccc(C2=NN(c3ccccc3)C(c3cccs3)C2)cc1 (stereo unspecified) | -0.443 | – |
| CC1(C(=O)Nc2ccc3c(c2)OCCO3)CCN1C(=O)Cc1cc(F)ccc1F (stereo unspecified) | 3.34 | – |
| COc1ccc(Br)cc1/C=N/NC(=O)c1cccc(S(=O)(=O)N2CCOCC2)c1 | -20.3 | – |
| O=C1c2ccccc2C(=O)N1CCC#Cc1ccc2cc(C3(O)CCCCC3)oc(=O)c2c1 | 12.8 | – |
| CC[C@@H]1CC2=C(C(=O)OC(C)(C)O2)[C@@H](CC)O1 | -0.785 | – |
| COc1ccccc1-c1cc(NC(C)=O)c2ncc(-c3ccc(F)cc3)n2c1 | -16.8 | – |
| O=C(c1ncn2c1c(=O)[nH]c1ccccc12)N1CCc2ccccc2C1 | 0.374 | – |

| SMILES | activity, negative = toxicity [%] | Potency |
| --- | --- | --- |
| O=S(=O)(NCCCc1ccccc1)c1ccc(Br)cc1 | 2.69 | – |
| CC(C)C1Cc2[nH][nH]c(=O)c2C(c2ccc(Cl)cc2)O1 (stereo unspecified) | 2.43 | – |
| Cc1ccc(C(=O)NNC(=O)c2cccs2)cc1 | 20.8 | – |
| COC(=O)C[C@H]1C=C[C@H](NC(=O)c2ccc(F)cc2)[C@@H](CO)O1 | -11.6 | – |
| CC(=O)NC(c1cccc(F)c1)c1nc(-c2cccc(F)c2)cs1 (stereo unspecified) | 0.603 | – |
| O=[N+]([O-])/C=C/c1ccc2c(ccn2Cc2ccccc2)c1 | – | 16.4 µM (active) |
| Cc1ccc(S(=O)(=O)N2C[C@H]3C(=O)C[C@@H](c4cccc5ccccc45)N(S(=O)(=O)c4ccc(C)cc4)[C@H]3C[C@H]2c2ccc(Cl)cc2)cc1 | -4.09 | – |
| COc1ccccc1NC(=O)C1=C(C)Nc2nc3ccccc3n2C1c1cccs1 (stereo unspecified) | – | 5.17 µM (active) |
| O=C(Nc1cc(F)ccc1F)c1ccc2c(=O)n3c(nc2c1)CCC3 | 12.3 | – |
| COc1ccc(C(=O)NN(C)c2nc(-c3ccccc3)cc(C)c2S(C)(=O)=O)cc1 | 4.2 | – |
| Cc1cc(C)c(-c2c(O)c3ccccc3n(C)c2=O)c(C)c1 | 6.69 | – |
| COc1ccc(NC(=O)CN(C)C(=O)c2cc(C)oc2C)cc1 | -0.701 | – |
| CCc1nc2ccc(C(=O)N(C)Cc3ccco3)cn2c1N(C)C(=O)Cc1ccccc1 | 0 | – |
| CCOC(=O)C(=Cc1ccccc1)C(=O)c1ccccc1 | – | 18.4 µM (active) |
| CN1OC[C@@H]2CN(C(=O)c3cccnc3)[C@H](c3ccc(N4CCCCC4)cc3)C[C@@H]21 | 11.3 | – |
| O=C1C(=O)N(CC2COc3ccccc3O2)c2ccccc21 (stereo unspecified) | 0.0538 | – |
| NC(N)=N/N=C/c1ccc(Cl)c([N+](=O)[O-])c1 | – | 23.1 µM (active) |
| Cc1ccc2cccc([N+](=O)[O-])c2n1 | 0.157 | – |
| CCN(CC)CCn1c2ccc(Cl)cc2c2nc(C)sc21 | -0.98 | – |
